# Results from ChEMBL document CHEMBL3988442, “University of Dundee, Small-Polar-MMV Screening Library” (2021).
# Among all 48,000 compounds or so, about 13,000 (27%) showed an effect of 50% or more. The list shows a part of the results.
# Test system: Wolbachia pipientis
# Test: Anti-Wolbachia Cell-Based Screen
# Type: functional
# Parameters: scale not given: in the data most compounds retested in dose-response had high values
# Settings: 5 µM
row,SMILES,Percent Effect [%]
1,CC(C)Cc1nnc2sc(-c3cc(C(C)C)n[nH]3)nn12,131.5
2,O=C(Nc1ccccc1)N1C[C@H]2CC[C@@H]1CN(Cc1ccccc1)C2,-24.67
3,CC(C)C(=O)N1CCCC(Cc2cccnc2)C1 (stereo unspecified),104.6
4,O=C(CN1CCCCC1Cn1cccn1)NC1CCN(C2CC2)CC1 (stereo unspecified),-1.641
5,O=C(C1=CCCC1)N1CCC[C@]2(C[C@@H](Oc3ncccc3F)CO2)C1.O=C(O)C(F)(F)F,-5.101
6,O=C(CCNc1ncccn1)NCCOc1ccc2c(c1)CCC2,1.956
7,CN(C)C(=O)c1cc(-c2ccc(S(C)(=O)=O)cc2)c2cnn(C)c2n1,108.3
8,CCCSc1ncccc1C(=O)NCc1ccc(N(C)C)cc1,112.3
9,O=C(NCCc1cccc(O)c1)NC1CCN(c2ccccc2)C1=O (stereo unspecified),-1.396
10,O=C(CO)N1CCc2onc(Cn3cccn3)c2C1,6.984
11,O=C1CN(Cc2nnc(-c3ccc(Br)o3)o2)CCN1,-7.381
12,CCC(C)C(=O)Nc1ccc(CCN2CCOCC2)cc1 (stereo unspecified),92.28
13,CCC(O)CN(Cc1ccccc1)S(=O)(=O)c1cnc(C)s1 (stereo unspecified),-9.422
14,CNC(=O)CS(=O)(=O)Cc1ccc(OC)c(F)c1,-52.3
15,CN(C)C(C(=O)N1CCC(C#N)CC1)c1ccccc1F (stereo unspecified),-0.3171
16,COc1ccc(Cl)cc1NCC(=O)NCCc1ccccn1,3.443
17,Cc1nc(CSc2nc(=O)ccn2C(C)C)cs1,-10.57
18,CC(=O)NC(C)CC(=O)NCc1cccnc1Oc1ccccc1C (stereo unspecified),-2.321
19,O=C(Cc1cccs1)NCC1COCc2c(-c3ccoc3)nnn2C1 (stereo unspecified),-2.287
20,CC(C)OC(=O)N1CCCC2(CCC(=O)N(CCc3c[nH]cn3)C2)C1 (stereo unspecified),2.776
21,CCc1ccc2c(c1)C(CCNC(=O)CCc1ccsc1)C(=O)N2 (stereo unspecified),24.64
22,Cc1cc(-c2cnn(CCNC(=O)c3snnc3C)c2C2CC2)on1,141.4
23,CCOc1cc(CNCc2ncc[nH]2)c(Cl)cc1OC(C)C,-9.365
24,CC(C)c1cc(C(=O)N2C[C@@H](C)[C@](O)(C3CC3)C2)[nH]n1,9.432
25,Cc1noc(C)c1CCC(=O)N(C)C(C)c1cccs1 (stereo unspecified),-6.492
26,CC(CNC(=O)c1cccc(-n2cccn2)n1)Cn1ccnc1 (stereo unspecified),-7.743

row,SMILES,Percent Effect [%]
1,c1nc(N2CCCCC2Cn2cncn2)c2sccc2n1 (stereo unspecified),0.3831
2,O=C1CO[C@H](c2ccc(NS(=O)(=O)Cc3ccccc3)cc2)[C@@H](CO)N1,-3.508
3,CC(=O)N1CCCN(C(=O)NCCCNS(C)(=O)=O)CC1,-1.689
4,COc1cc(C(=O)NCC2CC2)nc2c(C)cc(F)cc12,82.93
5,NC(=O)c1ccc(N2CCCCC2)c(NC(=O)c2ccc(F)cc2Cl)c1,-3.289
6,Cc1ccc(-c2cn3c(n2)CO[C@@H](CNCc2cnn(C)c2)C3)cc1,12.36
7,N[C@H]1CN(C(=O)c2ccc3[nH]c(=O)c(=O)[nH]c3c2)C[C@@H]1c1ccccc1,97.68
8,Cc1ccc(CN2Cc3ccnn3CC(COCc3cccnc3)C2)o1 (stereo unspecified),-8.625
9,COCc1nc(NC(C)Cc2cc(C)n[nH]2)c2cnn(C)c2n1 (stereo unspecified),4.118
10,Cc1c(F)cccc1NC(=O)N(C(C)CS(C)(=O)=O)C1CC1 (stereo unspecified),-14.75
11,CC(=O)Nc1ccc(S(=O)(=O)N2CCOC(Cn3ccnc3)C2)cc1 (stereo unspecified),127.1
12,CN(C)Cc1nnc(C2CCCN(c3nccc4ccccc34)C2)n1C (stereo unspecified),5.407
13,CC(=O)N1CCC(c2nccnc2Oc2ccccc2)CC1,-11.76
14,COC(=O)c1ccc(NCc2csc(C)n2)cc1Cl,105.1
15,CCc1nc(CN(C)C(=O)NC(C)c2cccc(NC(C)=O)c2)cs1 (stereo unspecified),4.996
16,CC(C)(C)CN1Cc2cc3c(cc2NCCC1=O)OCO3,93.04
17,Cc1nc([C@@H]2C[C@H]3CN(Cc4ccc5c(c4)OCO5)C[C@H]3O2)no1,-16.45
18,Cc1cc(C(=O)N2C[C@H]3CC[C@@H]2CN(Cc2ccccn2)C3)nc(C)n1,-8.906
19,COCc1noc(CCNC(=O)c2ccc(C3CCCO3)s2)n1 (stereo unspecified),-0.9385
20,Cc1ccccc1OC1CCN(S(=O)(=O)c2c(C)n[nH]c2C)CC1,120.4
21,CC1=N[C@@]2(CC[C@@H]3CN(CC4CC4)C[C@@H]32)C(=O)N1CC(C)C.O=C(O)C(F)(F)F,-11.12
22,COc1cccc(-c2nc(CNCCc3cccnc3)cs2)c1,20
23,CCOc1cc(C)nc(N2CCN(C(=O)c3ccnn3C)CC2)n1,4.776
24,Cc1nc(CSc2ccc(C(F)(F)F)cn2)no1,-11.09
25,Nc1nccc(C2CCN(CCO)C2)n1 (stereo unspecified),113.7
